# Test results reported in PubChem BioAssay (EPA / NIEHS).
# The source holds several records for some structures; these can differ, active in one and inactive in another. Active and inactive are the calls of the source. How the source made its calls: active means hit-call score of the fitted dose curve at least 0.9, where 1 is the maximum; inactive means score below 0.9.
# Target: Transcription factor Sp1 (Homo sapiens) (UniProt P08047)
# Experiment: ATG_Sp1_CIS: Attagene CIS-FACTORIAL HepG2 Assay for human Specificity Protein 1 (Sp1) (AID 2282961)
# Details: HepG2 Sp1 cis-reporter transcription, actives raise or lower the signal
# Method: ATG_CIS is a cell-based, multiplexed-readout assay that uses HepG2, a human liver cell line, with measurements taken at 24 hours after chemical dosing in a 24-well plate.ATG_Sp1_CIS is one of 52 assay component(s) measured or calculated from the ATG_CIS assay. It is designed to make measurements of mRNA induction, a form of inducible reporter, as detected with fluorescence intensity signals by Reverse transcription polymerase chain reaction (RT-PCR) and Capillary electrophoresis technology.Data from the assay component ATG_Sp1_CIS was analyzed into 1 assay endpoint. This assay endpoint, ATG_Sp1_CIS, was analyzed with bidirectional fitting relative to DMSO as the negative control and baseline of activity. Using a type of inducible reporter, measures of mRNA for gain or loss-of-signal activity can be used to understand the reporter gene at the transcription factor-level as they relate to the gene SP1. Furthermore, this assay endpoint can be referred to as a primary readout, because this assay has produced multiple assay endpoints where this one serves a reporter gene function. To generalize the intended target to other relatable targets, this assay endpoint is annotated to the dna binding intended target family, where the subfamily is zinc finger.
# Human liver HepG2 cells are transiently transfected with multiple reporter transcription units (MRTUs) in 6-well plates using FuGene 6 reagent (Roche; 3 ml FuGene/1 mg DNA). The MRTU constructs are regulated by a cis-regulating element (promoter). […] A major difference between the CIS and TRANS system is that in CIS activities of endogenous TFs are measured, whereas the TRANS assay evaluates changes in activities of exogenous, chimeric NR-Gal4 proteins. […] At the end of 24 hour incubation, total RNA was isolated using TriZol reagent (Invitrogen). The isolated RNA is then reverse-transcribed using oligo(dT) primer and Mo-MLV reverse transcriptase (Invitrogen) with DNAse I (Ambion) treatment for 30 min. The one-tenth of the produced cDNA was amplified by PCR using Taq DNA polymerase (Invitrogen) and two reporter sequence-specific primers. The PCR products were fluorescently labeled by primer extension with 6-arboxyfluorescein (6-FAM) 5'-labeled reporter sequence-specific primer (2 min at 95 C, 20 s at 68 C and 10 min at 72 C) and these products were digested with 5U of HpaI (New England Biolabs) for 2h at 37 C. The fragments were purified using Qiaquick PCR columns (Qiagen), analyzed on an ABI 3130xL genetic analyzer (Applied Biosystems) with peak positions identified by using a set of X-rhodamine (ROX)-labeled MapMarker1000 molecular weight standards (BioVentures). The raw capillary electrophoresis data was processed using Attagraph software (Attagene).
# Chain of Transcription factor Sp1 (Homo sapiens) (P08047 whole entry, looked up): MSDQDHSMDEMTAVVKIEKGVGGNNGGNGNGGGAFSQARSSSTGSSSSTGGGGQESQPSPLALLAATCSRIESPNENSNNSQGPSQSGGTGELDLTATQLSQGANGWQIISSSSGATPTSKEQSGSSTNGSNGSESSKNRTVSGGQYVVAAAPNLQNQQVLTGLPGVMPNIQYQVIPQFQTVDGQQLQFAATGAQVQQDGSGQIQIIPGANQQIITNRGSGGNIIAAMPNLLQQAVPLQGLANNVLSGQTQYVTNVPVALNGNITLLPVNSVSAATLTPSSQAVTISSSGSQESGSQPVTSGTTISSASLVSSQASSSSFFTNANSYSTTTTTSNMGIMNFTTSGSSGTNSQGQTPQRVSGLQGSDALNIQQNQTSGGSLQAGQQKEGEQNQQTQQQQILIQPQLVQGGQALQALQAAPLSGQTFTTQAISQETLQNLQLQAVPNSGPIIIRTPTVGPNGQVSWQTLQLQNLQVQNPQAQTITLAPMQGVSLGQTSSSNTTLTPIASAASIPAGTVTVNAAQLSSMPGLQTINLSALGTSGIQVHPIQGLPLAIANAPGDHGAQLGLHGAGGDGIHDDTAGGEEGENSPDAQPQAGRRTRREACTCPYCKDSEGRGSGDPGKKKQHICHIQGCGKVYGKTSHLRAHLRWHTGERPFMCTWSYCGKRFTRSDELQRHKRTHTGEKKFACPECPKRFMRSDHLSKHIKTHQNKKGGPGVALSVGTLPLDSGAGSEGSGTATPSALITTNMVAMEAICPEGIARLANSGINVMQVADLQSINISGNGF
SMILES,outcome,AC50
O=C=Nc1ccc(Cl)cc1,inactive,–
C=CC(F)(C(F)(F)F)C(F)(F)C(F)(F)F (stereo not given),inactive,–
CC(C)[C@H](C(=O)OC(C#N)c1cccc(Oc2ccccc2)c1)c1ccc(OC(F)F)cc1 (stereo not given in full),inactive,–
O=[N+]([O-])c1ccccc1O,inactive,–
CCCCCCCCCCCCCl,inactive,–
C[As+](C)(C)CC(=O)[O-],inactive,–
Cc1cc(C)cc(C)c1,inactive,–
O=C(CBr)c1ccc(O)cc1,inactive,–
O=C(NC(=O)c1c(F)cccc1F)Nc1cc(Cl)c(F)c(Cl)c1F,inactive,–
NNCCO,inactive,–
COP(=S)(OC)Oc1cc(Cl)c(I)cc1Cl,–,33.4 µM (active)
ClCCN1CCOCC1,inactive,–
Nc1nc(=S)[nH][nH]1,inactive,–
CCOC(=O)OC1=C(c2cc(C)ccc2C)C(=O)NC12CCC(OC)CC2 (stereo not given),inactive,–
CCCCC(CC)COC(=O)Cl (stereo not given),inactive,–
OCC(c1ccc(Cl)cc1)c1ccc(Cl)cc1,–,53.2 µM (active)
O=C1C=CC(=O)c2ccccc21,inactive,–
CCOP(=O)(OCC)OC(=CCl)c1ccc(Cl)cc1Cl,inactive,–
Nc1ccc(-c2ccccc2)cc1,inactive,–
C=CCOC(N)=O,inactive,–

SMILES,outcome,AC50
Nc1cccnc1,inactive,–
N#CCCC(Br)(C#N)CBr (stereo not given),–,49.2 µM (active)
Clc1cnc(Oc2ccc(Oc3ncc(Cl)cc3Cl)cc2)c(Cl)c1,inactive,–
CC(C)CC(C)(c1ccc(O)cc1)c1ccc(O)cc1,inactive,–
c1ccc2sc(SNC3CCCCC3)nc2c1,–,184 µM (active)
C=CCc1ccccc1O,inactive,–
CC(c1ccccc1)(c1ccc(O)cc1)c1ccc(O)cc1,inactive,–
O=C(CCl)Nc1ccccc1,–,25.8 µM (active)
BrCC(Br)c1ccccc1 (stereo not given),inactive,–
C[N+](C)(C)Cc1ccccc1,inactive,–
O=C(O)COc1cc(Cl)c(Cl)cc1Cl,inactive,–
CNC(=O)CSP(=O)(OC)OC,inactive,–
O=c1oc2ccccc2c(O)c1C(CC(O)c1ccc(-c2ccc(Br)cc2)cc1)c1ccccc1 (stereo not given),inactive,14.4 µM (active)
NC(=O)CCl,inactive,–
O=C(Cc1ccccc1)OCCc1ccccc1,inactive,–
N#Cc1ccccc1N,inactive,–
CC(C)N(C(=O)CCl)c1ccccc1,–,26.5 µM (active)
C#CCOC(=O)/C=C(C)/C=C/CC(C)CCCC(C)C (stereo not given),inactive,–
C=C(C)[C@@H]1CC=C(C=O)CC1,inactive,–
